Here are results for 40 compounds from PubChem BioAssay (EPA / NIEHS).

SMILES strings stand for the structures. Calls of active or inactive are those of the source. Rule for the calls: active = hit-call score of the fitted dose curve at least 0.9, where 1 is the maximum; inactive = score below 0.9.

Heat shock factor protein 1 (Homo sapiens), sequence (Q00613 whole entry, looked up): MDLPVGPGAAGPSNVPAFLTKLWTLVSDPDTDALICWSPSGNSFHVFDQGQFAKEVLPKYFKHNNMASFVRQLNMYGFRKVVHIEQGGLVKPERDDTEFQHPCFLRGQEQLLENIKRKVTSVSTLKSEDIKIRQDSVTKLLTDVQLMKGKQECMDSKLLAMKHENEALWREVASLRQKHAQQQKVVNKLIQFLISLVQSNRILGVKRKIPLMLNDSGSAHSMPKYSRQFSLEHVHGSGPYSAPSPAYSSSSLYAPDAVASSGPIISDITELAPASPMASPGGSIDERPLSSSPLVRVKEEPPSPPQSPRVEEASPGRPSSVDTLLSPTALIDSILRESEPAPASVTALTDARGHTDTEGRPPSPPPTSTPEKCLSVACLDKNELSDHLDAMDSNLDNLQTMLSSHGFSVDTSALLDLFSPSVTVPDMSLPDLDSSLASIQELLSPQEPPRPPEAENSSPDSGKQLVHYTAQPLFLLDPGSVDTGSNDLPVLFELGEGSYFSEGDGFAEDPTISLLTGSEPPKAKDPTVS

The target of this experiment is Heat shock factor protein 1 (Homo sapiens) (UniProt Q00613). As to the kind of experiment: ATG_HSE_CIS: Attagene CIS-FACTORIAL HepG2 Assay for human Heat Shock Transcription Factor 1 (HSE) (AID 2282953). The settings on record: HepG2 HSE cis-reporter, Attagene RNA transcription; actives raise or lower the signal. The procedure:
ATG_CIS is a cell-based, multiplexed-readout assay that uses HepG2, a human liver cell line, with measurements taken at 24 hours after chemical dosing in a 24-well plate.ATG_HSE_CIS is one of 52 assay component(s) measured or calculated from the ATG_CIS assay. It is designed to make measurements of mRNA induction, a form of inducible reporter, as detected with fluorescence intensity signals by Reverse transcription polymerase chain reaction (RT-PCR) and Capillary electrophoresis technology.Data from the assay component ATG_HSE_CIS was analyzed into 1 assay endpoint. This assay endpoint, ATG_HSE_CIS, was analyzed with bidirectional fitting relative to DMSO as the negative control and baseline of activity. Using a type of inducible reporter, measures of mRNA for gain or loss-of-signal activity can be used to understand the reporter gene at the transcription factor-level as they relate to the gene HSF1. Furthermore, this assay endpoint can be referred to as a primary readout, because this assay has produced multiple assay endpoints where this one serves a reporter gene function. To generalize the intended target to other relatable targets, this assay endpoint is annotated to the dna binding intended target family, where the subfamily is heat shock protein.
Human liver HepG2 cells are transiently transfected with multiple reporter transcription units (MRTUs) in 6-well plates using FuGene 6 reagent (Roche; 3 ml FuGene/1 mg DNA). The MRTU constructs are regulated by a cis-regulating element (promoter). […] A major difference between the CIS and TRANS system is that in CIS activities of endogenous TFs are measured, whereas the TRANS assay evaluates changes in activities of exogenous, chimeric NR-Gal4 proteins. […] At the end of 24 hour incubation, total RNA was isolated using TriZol reagent (Invitrogen). The isolated RNA is then reverse-transcribed using oligo(dT) primer and Mo-MLV reverse transcriptase (Invitrogen) with DNAse I (Ambion) treatment for 30 min. The one-tenth of the produced cDNA was amplified by PCR using Taq DNA polymerase (Invitrogen) and two reporter sequence-specific primers. The PCR products were fluorescently labeled by primer extension with 6-arboxyfluorescein (6-FAM) 5'-labeled reporter sequence-specific primer (2 min at 95 C, 20 s at 68 C and 10 min at 72 C) and these products were digested with 5U of HpaI (New England Biolabs) for 2h at 37 C. The fragments were purified using Qiaquick PCR columns (Qiagen), analyzed on an ABI 3130xL genetic analyzer (Applied Biosystems) with peak positions identified by using a set of X-rhodamine (ROX)-labeled MapMarker1000 molecular weight standards (BioVentures). The raw capillary electrophoresis data was processed using Attagraph software (Attagene).
On to `CCCCCCCCC(=O)OCC`, for which the result was inactive.
What is called AC50 is the concentration at which the activity in the assay is half-maximal. Regarding `CC1=Nc2ccc3ccccc3c2C1(C)C`, the AC50 is 147 µM (active).
As for `CC1OC1C1CCC2(C)OC2C1` (stereo not given), the outcome was inactive.
For the compound `CN(C)CCCN(C)C`, the call was inactive.
As for `CCc1c(C(=O)O)c(=O)cnn1-c1ccc(Cl)cc1`, the result was inactive.
Consider `CO[Si](OC)(OC)c1ccccc1`, for which the result was inactive.
For `COc1ccc(C(Cl)=C(c2ccc(OC)cc2)c2ccc(OC)cc2)cc1`, the result was inactive.
In the case of `OCCNCc1ccccc1`, the compound was classed as inactive.
On the same count and under the same terms, in the case of `C=CC(=O)OCCOC(=O)C=C` it was “inactive”.
As to `CC(C)(c1cc(Br)c(OCCO)c(Br)c1)c1cc(Br)c(OCCO)c(Br)c1`, the AC50 is 21.5 µM (active).
As for `Nc1ccc(Cl)cc1Cl`, the outcome was inactive.
Same read-out and setting: in the case of `CC(=O)C=CC1C(C)=CCC(C)C1(C)C` (stereo not given) it was “inactive”; in that of `CCOC(=O)[C@H](C)O`, “inactive”; in that of `CCO[Si](C)(OCC)OCC`, “inactive”.
As to `CN(C)c1ccc(N=Nc2ccccc2C(=O)O)cc1`, the AC50 was 56.5 µM (active).
Consider `Cc1cccc(C(=O)O)c1`, for which the call was inactive.
On to `CCN(Cc1cccc(S(=O)(=O)O)c1)c1ccc(C(=C2C=CC(=[N+](CC)Cc3cccc(S(=O)(=O)[O-])c3)C=C2)c2ccccc2)cc1`, for which the AC50 was 83 µM (active).
For `CCOC(=O)CC(C(C)=O)C(C)=O`, the compound was called inactive.
Consider `O=C1CCCCCN1SSN1CCCCCC1=O`, for which the AC50 was 133 µM (active).
Same read-out and setting: in the case of `Nc1ccc(N)c(Cl)c1` it was 8.3 µM (active).
Consider `Nc1ccc2cc3ccccc3cc2c1`, for which the call was inactive.
As for `NC(CO)(CO)CO`, the outcome was inactive.
On the same count and under the same terms, in the case of `O=P(O)(O)Oc1ccccc1` it was “inactive”.
For the compound `CCCC(C)CCC(C)=O` (stereo not given), the result was inactive.
The same measure, in the same setting: in the case of `OCCc1ccncc1` it was “inactive”; in that of `CCCCNc1ccc(NCCCC)c2c1C(=O)c1ccccc1C2=O`, “inactive”; in that of `CCCCCCC(O)CO` (stereo not given), “inactive”.
Still for that read-out and setting: next, `O=C(OCC1CCC2OC2C1)C1CCC2OC2C1` (stereo not given): “inactive”.
Still for that read-out and setting: in the case of `COCc1c(C(C)C)nc(C(C)C)c(/C=C/[C@@H](O)C[C@@H](O)CC(=O)O)c1-c1ccc(F)cc1` it was “inactive”.
Consider `c1ccc(CNCc2ccccc2)cc1`, for which the outcome was inactive.
As to `O=S1(=O)OC(c2ccc(O)cc2)(c2ccc(O)cc2)c2ccccc21`, the compound was classed as inactive.
On to `C=CC=CC=CCCCCC`, for which the result was inactive.
As to `O=C(c1ccccc1)C1CCC1`, the compound was classed as inactive.
Regarding `O=[N+]([O-])c1ccc(CO)cc1`, the outcome was inactive.
Take `O=C1c2cccc(O)c2C(=O)c2c(O)cc(CO)cc21`: the outcome was inactive.
For `c1cc(C(c2ccc(OCC3CO3)cc2)C(c2ccc(OCC3CO3)cc2)c2ccc(OCC3CO3)cc2)ccc1OCC1CO1` (stereo not given), the AC50 is 56.5 µM (active).
For `CC1(C)S[C@@H]2[C@H](NC(=O)COc3ccccc3)C(=O)N2[C@H]1C(=O)O`, the compound was called inactive.
The same measure, in the same setting: next, `CCN(CC#N)c1cccc(C)c1`: “inactive”.
`CCCCCCCCCCCCCCCC[N+](C)(C)CC`: the outcome was inactive.
Take `CCCCCc1ccc(Cl)cc1`: the compound was classed as inactive.
